Assay outcomes: PubChem BioAssay, several laboratories
The list is not random: actives were taken first. Their share in the collection is about 3.8%.
NTR1 ag = agonists of human NTR1, primary screen, imaging, U2OS cells, beta-arrestin-GFP, high content. NTR1-U2OS beta-arrestin-GFP spot imaging, agonist mode. activation, % at 20 µM. hit rate 0.17% among 330,000. Neurotensin receptor type 1 (Homo sapiens), P30989;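 active = activation at or above 40% of the spot to cytoplasm intensity ratio, with at least 20 cells analyzed; inconclusive = wells under 20 cells, flagged as cytotoxic or low count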
Beta cell apopt = inhibitors of cytokine-induced beta cell apoptosis, primary screen, luminescence; hit rate 0.8% among 300,000; protection from apoptosis, % (test concentration not listed); INS-1E cytokine-induced death, ATP luminescence, 48 h; percent of positive-control rescue, neutral wells zero;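 active = Every replicate reaches about 75%, or at least half do and their mean reaches it too, limit read from the data; inconclusive = At least half of replicates reach the limit but their mean does not; inactive = Under half of replicates reach the limit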;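 note: higher means more ATP so stronger rescue from cytokine killing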
Jurkat NFkB inh = inhibitors of induced NF-kB luciferase reporter, primary screen, TCR NF-kB activation inhibitor project, cell-based, luminescence, uHTS | Jurkat, PMA/ionomycin-induced NF-kB luciferase reporter | AID 435003, 2010 | hit rate 0.53% among 330,000 | inhibition, % at 4 µM; in the data active = inhibition above about 50%
697 NFkB inh = inhibitors of PMA/ionomycin-induced NF-kB reporter, 697 cells, primary screen, B-cell NF-kB inhibitor project, cell-based, luminescence, uHTS; 697 B-cell NF-kB luciferase reporter, 16 h; inhibition, % at 4 µM; hit rate 0.33% among 330,000; in the data active = inhibition above about 35%
Mdm2-MdmX inh = inhibitors of human Mdm2-MdmX association, primary screen, cell-based, luminescence, split luciferase, SaOS-2, uHTS; hit rate 3% among 330,000; inhibition, % at 8 µM; SaOS-2 split-luciferase Mdm2/MdmX complementation; Protein Mdm4 (Homo sapiens) + E3 ubiquitin-protein ligase Mdm2 (Homo sapiens), …;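 active = inhibition of at least 50% at 8 µM in the primary screen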
Target sequence (O15151 whole entry, looked up): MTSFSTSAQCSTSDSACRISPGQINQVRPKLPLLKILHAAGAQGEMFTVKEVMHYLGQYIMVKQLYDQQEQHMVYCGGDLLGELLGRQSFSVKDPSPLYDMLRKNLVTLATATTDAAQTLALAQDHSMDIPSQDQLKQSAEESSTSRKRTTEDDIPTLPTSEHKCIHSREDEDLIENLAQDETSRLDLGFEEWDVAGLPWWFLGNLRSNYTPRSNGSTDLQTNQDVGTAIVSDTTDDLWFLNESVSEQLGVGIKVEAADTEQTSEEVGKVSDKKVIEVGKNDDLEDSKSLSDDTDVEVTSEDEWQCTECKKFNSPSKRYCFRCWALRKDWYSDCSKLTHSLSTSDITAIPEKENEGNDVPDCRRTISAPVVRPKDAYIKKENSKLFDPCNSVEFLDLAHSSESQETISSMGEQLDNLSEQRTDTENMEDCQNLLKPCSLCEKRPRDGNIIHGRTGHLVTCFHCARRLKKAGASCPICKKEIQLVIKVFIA
Target sequence (Q00987 whole entry, looked up): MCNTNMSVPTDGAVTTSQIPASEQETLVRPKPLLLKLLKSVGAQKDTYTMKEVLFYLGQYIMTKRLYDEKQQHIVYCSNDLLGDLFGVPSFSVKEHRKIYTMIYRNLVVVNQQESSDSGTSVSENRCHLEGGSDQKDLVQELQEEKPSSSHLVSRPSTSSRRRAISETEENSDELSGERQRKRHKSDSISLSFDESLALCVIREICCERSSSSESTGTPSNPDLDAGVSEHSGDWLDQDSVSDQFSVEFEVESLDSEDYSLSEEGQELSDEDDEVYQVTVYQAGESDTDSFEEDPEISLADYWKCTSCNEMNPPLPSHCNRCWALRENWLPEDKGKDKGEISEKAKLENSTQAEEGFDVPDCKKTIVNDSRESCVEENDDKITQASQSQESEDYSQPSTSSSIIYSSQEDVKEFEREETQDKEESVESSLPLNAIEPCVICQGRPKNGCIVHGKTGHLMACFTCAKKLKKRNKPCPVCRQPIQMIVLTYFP
A1 inh = caspase 3/7 activation in MEF A1-2A-BIM cells, primary screen, A1 inhibitor project, cell-based, luminescence, HTS | Caspase-Glo 3/7 luminescence, 3 h; percent of clofoctol response, vehicle zero | caspase activation, % (no concentration beside the values) | hit rate 0.066% among 330,000 | AID 2462, 2010;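 active = over half of replicate activation scores above 10%, or exactly half above 10 with the replicate mean above 10; inconclusive = replicate mean below 10 yet half the replicates above 10; inactive = over half of replicates below 10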
Mdm2-MdmX conf = Mdm2-MdmX complex disruptors, retested hits, confirmation, luminescence, single concentration. shares compounds with Mdm2-MdmX inh. Mdm2-MdmX binding, luminescent assay. inhibition, % at 8 µM. hit rate 55% among 10,000; in the data active = inhibition above about 40%
FLuc counter = full-length luciferase signal inhibition, confirmation, counter-screen for Mdm2/MdmX interaction inhibitor project, cell-based, single concentration, SaOS-2. shares compounds with Mdm2-MdmX inh. inhibition, % at 8 µM. SaOS-2 full-length luciferase counterscreen, luminescence. AID 504607, 2011. hit rate 77% among 6,200;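 active = mean inhibition at 8 µM reaching about 37%, which flags the compound as non-specific, limit read from the data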;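 note: p53-null SaOS-2 cells with luciferase driven by a doxycycline-inducible promoter; compound on cells about two nights before reading with doxycycline added after day one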
Numbers stand for hits.

What do the screens show for `COc1ccc(O)c(C(=O)c2cnc3c(c2)CN(C)C(=O)N3)c1`?
NTR1 ag: inactive; Beta cell apopt: inactive; Jurkat NFkB inh: inactive; 697 NFkB inh: inactive; Mdm2-MdmX inh: 62.6; A1 inh: inactive; Mdm2-MdmX conf: 40.5; FLuc counter: 63.3

What do the screens show for `CCn1c2ccccc2c2cc(NC(=O)CSc3nnc(-c4cccc(Cl)c4)o3)ccc21`?
NTR1 ag: inactive; Beta cell apopt: inactive; Jurkat NFkB inh: inactive; 697 NFkB inh: inactive; Mdm2-MdmX inh: 52.4; A1 inh: inactive; Mdm2-MdmX conf: inactive

What do the screens show for `COc1ccc(C)cc1Nc1c2c(nc3ccccc13)CCC2`?
NTR1 ag: inactive; Beta cell apopt: inactive; Jurkat NFkB inh: inactive; 697 NFkB inh: inactive; Mdm2-MdmX inh: 59; A1 inh: inactive; Mdm2-MdmX conf: 59; FLuc counter: 87

How did O=C1C2CCCCN2C(=O)N1CCCCN1CCN(c2cccc(Br)c2)CC1 (centres undefined) do in these assays?
NTR1 ag: inactive; Beta cell apopt: inactive; Jurkat NFkB inh: inactive; 697 NFkB inh: inactive; Mdm2-MdmX inh: inactive; A1 inh: inactive

Results for Cc1ccc(Cl)cc1N1CCN(C(=O)c2cn(C)c(=O)c3c2c2ccccc2n3C)CC1 ?
NTR1 ag: inactive; Jurkat NFkB inh: inactive; 697 NFkB inh: inactive; Mdm2-MdmX inh: 69.1; A1 inh: inactive; Mdm2-MdmX conf: 63.2; FLuc counter: 42.2

What do the screens show for `O=C(NCc1ccc2[nH]c3c(c2c1)CCCC3)c1ccc(S(=O)(=O)N2CCCCC2)cc1`?
NTR1 ag: inactive; Beta cell apopt: inactive; Jurkat NFkB inh: inactive; 697 NFkB inh: inactive; Mdm2-MdmX inh: inactive; A1 inh: inactive

Results for Cc1cccc(NC(=O)C(=O)NCC2CCCN2S(=O)(=O)c2cccs2)c1C (centres undefined) ?
NTR1 ag: inactive; Beta cell apopt: inactive; Jurkat NFkB inh: inactive; 697 NFkB inh: inactive; Mdm2-MdmX inh: inactive; A1 inh: inactive

How did S=C(Nc1ccc(Br)cc1Cl)N1CCCC1 do in these assays?
NTR1 ag: inactive; Beta cell apopt: inactive; Jurkat NFkB inh: inactive; 697 NFkB inh: inactive; Mdm2-MdmX inh: inactive; A1 inh: inactive

Results for CNCc1cc(Br)c(OCC(=O)Nc2ccccc2OC)c(OC)c1 ?
NTR1 ag: inactive; Beta cell apopt: inactive; Jurkat NFkB inh: inactive; 697 NFkB inh: inactive; Mdm2-MdmX inh: inactive; A1 inh: inactive

How did Cc1ccc(C(=O)O)cc1S(=O)(=O)Nc1ccccc1C(=O)NC1CC1 do in these assays?
NTR1 ag: inactive; Jurkat NFkB inh: inactive; 697 NFkB inh: inactive; Mdm2-MdmX inh: inactive

What do the screens show for `COc1ccccc1/C=C/C(=O)OCC(=O)N1CCc2ccccc21`?
NTR1 ag: inactive; Beta cell apopt: inactive; Jurkat NFkB inh: inactive; 697 NFkB inh: inactive; Mdm2-MdmX inh: inactive; A1 inh: inactive

What do the screens show for `O=C(NNC(=O)c1ccccc1OCc1ccccc1)c1ccccc1O`?
NTR1 ag: inactive; Beta cell apopt: 86; Jurkat NFkB inh: inactive; 697 NFkB inh: inactive; Mdm2-MdmX inh: 64; A1 inh: inactive; Mdm2-MdmX conf: 70; FLuc counter: inactive

How did O=C(O)c1ncc(-c2ccccc2)cn1 do in these assays?
NTR1 ag: inactive; Beta cell apopt: inactive; Jurkat NFkB inh: inactive; 697 NFkB inh: inactive; Mdm2-MdmX inh: inactive; A1 inh: inactive
